Test results taken from PubChem BioAssay (Tox21).
Records with an inconclusive call do not appear. Active and inactive are the calls of the source. Unless noted, the call rests on the fitted dose curve; in most records, active means well fitted curve in the direction sought with a large enough effect in the repeat runs; inconclusive means weak or mixed curves; inactive means no such curve, though single readings can be large; an effect the other way counts as inactive or inconclusive.

Tests used:
[1] = qHTS assay for small molecule agonists of the p53 signaling pathway (AID 651631; calls by dose curve; further: nearly all actives have a fitted effect of over 15% in size)
Outline: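 Beta-lactamase reporter activity under p53 response elements was quantified in HCT-116 cells by FRET fluorescence, following 16 h incubation with test compounds at 37 °C and 2 h substrate development at room temperature.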

[2] = qHTS assay for small molecule agonists of the p53 signaling pathway - cell viability (AID 651633; calls by dose curve;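 further: p53RE-bla HCT reporter cells with a stable beta-lactamase p53 reporter; series mostly up to about 83 µM; nearly all actives have a fitted effect of over 30% in size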)
Outline: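 p53RE-bla cells were treated with compound for 16 hours at 37 C. Cytotoxicity was then measured as CellTiter-Glo luminescence after 30 min at room temperature.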

[3] = qHTS assay for small molecules that induce genotoxicity in human embryonic kidney cells expressing luciferase-tagged ATAD5 - cell viability (AID 651634; calls by dose curve; further: nearly all actives have a fitted effect of over 25% in size)
Outline: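 HEK293T ATAD5-luc cells, 2,000/well; compound 15.5 hr, 37C/5% CO2; CellTiter-Fluor 30 min, 37C; fluorescence read.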

[4] = qHTS assay for small molecule disruptors of the mitochondrial membrane potential - cell viability (AID 720634; calls by dose curve;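 further: human HepG2 liver cancer cells; series mostly up to about 83 µM; nearly all actives have a fitted effect of over 20% in size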)
Outline: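 Luminescence from CellTiter-Glo (ATP content) gave viability in HepG2 cells, read in the same wells as the MMP dye assay after 1 hr compound exposure at 37 C.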

[5] = qHTS assay for small molecule disruptors of the mitochondrial membrane potential (AID 720635)
Outline: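 HepG2 cells exposed to compound 1 hr at 37C, then Mito-MPS dye 30 min. Ratio read of aggregate (540/590 nm) versus monomer (490/535 nm) fluorescence.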

[6] = qHTS assay to test for compound auto fluorescence at 590 nm (red) in HepG2 cells (AID 720674)
Outline: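 Seeding: 2,000 HepG2 cells/well, MEM/10% FBS, overnight 37 C. Dosing: compound vs DMSO. Incubation: 1 hr, 37 C, 5% CO2. Read: fluorescence 540 ex/590 em, Rose Bengal sodium as red reference.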

[7] = qHTS assay to test for compound auto fluorescence at 535 nm (green) in HepG2 cells (AID 720675)
[8] = qHTS assay to test for compound auto fluorescence at 460 nm (blue) in HEK293 cells (AID 720678)
Outline: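 Intrinsic compound fluorescence is recorded in live HEK293 cultures after overnight incubation at 37C, 5% CO2, using excitation 405 nm and emission 460 nm. Values are referenced to triamterene.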

[9] = qHTS assay to test for compound auto fluorescence at 590 nm (red) in HEK293 cells (AID 720679)
Outline: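 Red autofluorescence, HEK293 cells: 2,000 cells/well; attach 4-5 hr 37C; add 23 nL cpd or DMSO; incubate o/n 37C 5% CO2; read Ex540/Em590; Rose Bengal sodium reference.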

[10] = qHTS assay to test for compound auto fluorescence at 535 nm (green) in HEK293 cells (AID 720680)
[11] = qHTS assay to test for compound auto fluorescence at 460 nm (blue) in HEK293 cell free culture (AID 720681)
Outline: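 Compounds were added to cell-free DMEM with 10% FBS and fluorescence read directly. The blue channel used 405 nm excitation and 460 nm emission, with triamterene as the reference fluorophore.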

[12] = qHTS assay to test for compound auto fluorescence at 535 nm (green) in HEK293 cell free culture (AID 720682)
Outline: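 Each library compound, or DMSO control, is added by pintool to medium alone, comprising DMEM and 10% FBS. Emission at 535 nm following 485 nm excitation is quantified against fluorescein.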

[13] = qHTS assay to test for compound auto fluorescence at 590 nm (red) in HEK293 cell free culture (AID 720683)
Outline: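 Cell-free wells of DMEM with 10% FBS received compound, and intrinsic fluorescence was read at excitation/emission 540/590 nm. Values expressed as equivalence to Rose Bengal sodium.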

[14] = qHTS assay to test for compound auto fluorescence at 590 nm (red) in HepG2 cell free culture (AID 720684)
Outline: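 Auto fluorescence equivalency versus Rose Bengal sodium, red channel Ex/Em 540/590 nm; compounds in cell-free MEM/10% FBS; DMSO vehicle control.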

[15] = qHTS assay to test for compound auto fluorescence at 460 nm (blue) in HepG2 cell free culture (AID 720685)
Outline: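 Cell-free plates of MEM plus 10% FBS received 23 nL compound or DMSO vehicle; blue-channel (405/460 nm) intensity scored against triamterene as reference fluorophore.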

[16] = qHTS assay to test for compound auto fluorescence at 535 nm (green) in HepG2 cell free culture (AID 720686)
[17] = qHTS assay to test for compound auto fluorescence at 460 nm (blue) in HepG2 cells (AID 720687)
Outline: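 HepG2 cells in MEM with 10% FBS, attached overnight at 37 C, were exposed to compound or DMSO for 1 hr at 37 C, 5% CO2. Blue fluorescence was read at 405/460 nm, with triamterene as reference fluorophore.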

[18] = qHTS assay for small molecules that induce genotoxicity in human embryonic kidney cells expressing luciferase-tagged ATAD5 (AID 651632); further: nearly all actives have a fitted effect of over 15% in size
Outline: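 Luminescence read-out: after 16 hr compound exposure at 37C, ATAD5-luciferase HEK293T cells received Amplite, 30 min RT, then CCD imaging. A rise in signal marks genotoxic stress.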

[19] = target: Glucocorticoid receptor (Homo sapiens) (UniProt P04150); assay: qHTS assay to identify small molecule agonists of the glucocorticoid receptor (GR) signaling pathway (AID 720691; active means well fitted activation curve with a large enough effect in the signal ratio in the repeat runs, not every such curve was filed as active; the % refers to the signal ratio)
Chain of Glucocorticoid receptor (Homo sapiens) (P04150 whole entry, looked up): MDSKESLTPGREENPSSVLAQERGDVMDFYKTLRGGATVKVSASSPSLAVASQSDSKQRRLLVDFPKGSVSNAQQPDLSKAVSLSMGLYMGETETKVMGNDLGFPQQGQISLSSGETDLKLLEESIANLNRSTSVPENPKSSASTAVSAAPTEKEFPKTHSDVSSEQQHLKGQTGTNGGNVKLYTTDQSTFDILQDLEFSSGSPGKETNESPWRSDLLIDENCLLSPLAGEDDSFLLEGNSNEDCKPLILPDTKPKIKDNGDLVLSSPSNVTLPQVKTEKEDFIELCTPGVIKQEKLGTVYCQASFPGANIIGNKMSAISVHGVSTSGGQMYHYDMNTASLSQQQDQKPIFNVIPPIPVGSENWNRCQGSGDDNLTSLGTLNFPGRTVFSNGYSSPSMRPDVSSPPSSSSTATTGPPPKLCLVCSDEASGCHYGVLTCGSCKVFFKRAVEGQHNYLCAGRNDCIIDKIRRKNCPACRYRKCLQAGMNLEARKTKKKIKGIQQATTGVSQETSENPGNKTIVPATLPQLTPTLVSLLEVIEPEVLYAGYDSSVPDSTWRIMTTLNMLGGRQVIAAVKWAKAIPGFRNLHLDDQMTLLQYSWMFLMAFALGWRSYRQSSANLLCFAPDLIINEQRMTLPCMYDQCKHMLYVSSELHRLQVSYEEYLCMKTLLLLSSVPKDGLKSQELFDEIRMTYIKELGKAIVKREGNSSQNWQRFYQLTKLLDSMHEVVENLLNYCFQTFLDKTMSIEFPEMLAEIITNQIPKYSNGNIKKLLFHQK
Outline: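 HeLa GR-bla reporter line; cells pre-incubated 4 h, compound in DMSO 18 h at 37 C; LiveBLAzer B/G FRET substrate 2 h RT; fluorescence intensity read-out.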

[20] = target: Glucocorticoid receptor (Homo sapiens) (UniProt P04150); assay: qHTS assay to identify small molecule antagonists of the glucocorticoid receptor (GR) signaling pathway (AID 720692; active means well fitted inhibition curve with a large enough effect in the signal ratio in the repeat runs, not every such curve was filed as active; the % refers to the signal ratio)
Outline: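 Read-out: beta-lactamase FRET substrate fluorescence, 2 h at room temperature, in HeLa cells stably carrying a GRE-driven bla reporter. Compounds were co-incubated with 5 nM dexamethasone agonist (final) for 18 h at 37 C.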

Measured: Potency

Cc1ccccc1C(=O)O
not listed: [18] | [19] | [20]
inactive: all other assays above

CN1[C@@H]2CC[C@H]1CC(NC(=O)n1c(=O)[nH]c3ccccc31)C2 (stereo partly drawn)
not listed: [2] | [5]
inactive: all other assays above

NC(CS)C(=O)O (stereo not drawn)
not listed: [2] | [19] | [20]
inactive: all other assays above

c1ccc(SCCSc2ccccc2)cc1
not listed: [2] | [5] | [18] | [19] | [20]
inactive: all other assays above

CCO[Si](CCCN=C=O)(OCC)OCC
not listed: [4] | [5] | [19] | [20]
inactive: all other assays above

OCC(O)[C@@H](O)[C@H](O)[C@H](O)CO[C@H]1O[C@H](CO)[C@@H](O)[C@H](O)[C@H]1O (stereo partly drawn)
not listed: [2] | [5]
inactive: all other assays above

O=C(O)CCNC(=O)c1ccc(N=Nc2ccc(O)c(C(=O)O)c2)cc1
not listed: [5]
inactive: all other assays above

CC(C)[C@H](N)C(=O)OCCOCn1cnc2c(=O)[nH]c(N)nc21
not listed: [2] | [5]
inactive: all other assays above
